Measured values reported in PubChem BioAssay AID624330 (Southern Research Specialized Biocontainment Screening …, 2012).
The whole screen tested about 340,000 compounds, of which about 2,100 (0.62%) were called active.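 The calls were made as follows: active = first-screen hits whose inhibition reached a set limit at any dose in the follow-up dose series; inconclusive = inhibition above the set first-screen limit but never retested; inactive = the rest.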 These entries were drawn from the full list. Results with a measured potency or affinity are listed apart.

Each compound was assayed against Rac GTPase-activating protein 1 (Homo sapiens) (UniProt Q9H0H5) (assay: MgcRacGAP GTPase-activating activity inhibitors, confirmation, biochemical, ADP Hunter fluorescence, primary and confirmatory (AID 624330;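 also: fluorescence reports GDP produced by GAP-driven GTP hydrolysis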)). Details: MgcRacGAP-stimulated Rac1 GTP hydrolysis, at 30 µM, active compounds read high, GST-tagged Rac1 F28L mutant substrate.
Sequence of Rac GTPase-activating protein 1 (Homo sapiens) (Q9H0H5 whole entry, looked up): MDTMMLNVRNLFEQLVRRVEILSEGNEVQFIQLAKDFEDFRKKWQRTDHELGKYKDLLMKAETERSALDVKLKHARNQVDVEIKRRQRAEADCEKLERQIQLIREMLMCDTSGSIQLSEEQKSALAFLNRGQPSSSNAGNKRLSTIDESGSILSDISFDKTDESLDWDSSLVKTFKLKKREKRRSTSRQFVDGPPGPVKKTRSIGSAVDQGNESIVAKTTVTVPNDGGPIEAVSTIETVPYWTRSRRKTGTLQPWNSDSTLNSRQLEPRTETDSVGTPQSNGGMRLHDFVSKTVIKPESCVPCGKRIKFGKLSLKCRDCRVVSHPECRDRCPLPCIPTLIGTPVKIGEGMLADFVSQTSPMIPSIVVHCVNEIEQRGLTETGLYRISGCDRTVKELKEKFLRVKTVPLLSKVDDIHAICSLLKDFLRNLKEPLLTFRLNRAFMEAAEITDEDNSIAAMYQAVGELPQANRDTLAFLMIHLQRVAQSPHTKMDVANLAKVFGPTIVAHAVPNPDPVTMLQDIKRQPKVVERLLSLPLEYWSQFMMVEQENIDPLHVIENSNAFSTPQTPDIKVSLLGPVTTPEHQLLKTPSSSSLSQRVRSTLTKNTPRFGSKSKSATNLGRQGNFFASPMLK

inhibition, inactive:
Cc1cc2oc(=O)cc(CSc3nc(N)cc(N)n3)c2cc1C(C)C 11.9%
N#Cc1ccc(N[C@@H]2CCN3C(=O)c4ccccc4[C@@H]3C[C@H]2O)cc1 4.35%
O=C1c2ccccc2[C@@H]2C[C@@H](O)[C@H](Nc3ccccc3)CCN12 8.38%
CCC1CCCCN1Cc1ccc(OC)c(C)c1 (stereo not drawn) 14.3%
Cc1ccc(S(=O)(=O)NCCS(=O)(=O)N2CCN(c3ccccc3)CC2)cc1 -3.13%
CC(C)(c1ccc(O)c([N+](=O)[O-])c1)c1ccc(O)c([N+](=O)[O-])c1 5%
N=C(N)SCc1ccc(O)c([N+](=O)[O-])c1 14.6%
CN(CC(=O)Nc1ccc2c(c1)CCC2)CC(=O)Nc1ccccc1Br 3.47%
Nc1ccc2c(c1)CCC2=O 1.82%
CC(=O)Nc1c(Cl)cc2c(c1Cl)Cc1cc(N)ccc1-2 2.49%
CC(=O)Nc1cc2c(cc1Cl)-c1ccccc1C2 0.41%
Nc1ccc2c(c1)Cc1cc(Cl)c(Cl)cc1-2 31.7%
O=[N+]([O-])c1cc2c(cc1Br)-c1ccccc1C2 3.13%
Nc1ccc2c(c1)Cc1c(F)cccc1-2 19.7%
COc1cc2c(cc1[N+](=O)[O-])-c1ccccc1C2 -0.68%
COc1cc(N)ccc1-c1cc2ccccc2oc1=O 3.42%
O=C(CCc1nc2ccccc2s1)NCc1ccccc1F 3.81%
CCSC1=N/C(=C\c2ccccc2)C(=O)N1 7.65%
C/C(=N/NC(=O)C1CC1(c1ccccc1)c1ccccc1)c1ccco1 (stereo not drawn) 10.7%
COc1cc2cc(CN(Cc3cccnc3)C(=O)Nc3ccccc3)c(=O)[nH]c2cc1OC 13.6%
CCCCn1c(N)c(N(CCOC)C(=O)CCN2C(=O)C3CC=CCC3C2=O)c(=O)[nH]c1=O (stereo not drawn) 9.87%
O=C(NCC(=O)N1CCCCCCC1)c1ccc(Cl)c(Cl)c1 16.3%
CC(=O)Nc1ccc2c(c1Br)Cc1ccccc1-2 2.11%
Nc1c(Cl)cc2c(c1Br)Cc1ccccc1-2 13.1%
CC1CN(CC(=O)NC(C)c2ccccc2)CC(C)O1 (stereo not drawn) 10.1%
O=C(CN1CCN(C(c2ccccc2)c2ccccc2)CC1)NCc1ccccc1 4.24%
CC1Cc2ccccc2N1CC(=O)NC(c1ccccc1)c1ccccc1 (stereo not drawn) -0.83%
O=C(CN1CCCCCC1)NC(c1ccccc1)c1ccccc1 25.4%
COCCNC(=O)CN1CCN(C(c2ccccc2)c2ccccc2)CC1 25.6%
O=C(CN1CCCC1)NC(c1ccccc1)c1ccccc1 23.8%
O=C(CN1CCN(Cc2ccccc2)CC1)Nc1ccc(Cl)cc1 10.4%
Cc1ccc(NC(=O)CN2CCN(Cc3ccccc3)CC2)cc1F 6.45%
CCN1CCN(C(=O)c2ccccc2Nc2ccc(SC(F)F)cc2)CC1 9.86%
CCCCCC(=O)Nc1cccc(S(=O)(=O)NC2=NCCC2)c1 6%
O=C(NCc1ccccn1)c1ccc(NS(=O)(=O)c2cccc(Cl)c2)cc1 2.91%
CC1CN(Cc2nc3c(c(=O)n(C)c(=O)n3C)n2CC(O)CO)CC(C)O1 (stereo not drawn) 1.13%
CC(NC(=O)C(C)N1CCN(Cc2ccccc2)CC1)c1ccc(F)cc1 (stereo not drawn) 4.63%
CC(NC(=O)C(C)N1CCN(Cc2ccccc2)CC1)c1ccccc1 (stereo not drawn) 4.7%
CCn1c(SCC(=O)Nc2cccc(F)c2)nc2c(c1=O)SC(C)C2 (stereo not drawn) 3.97%
Cc1ccc(-n2ccnc(SCC(=O)NC3CCCCC3)c2=O)cc1F 7.99%
Cc1ccc(O)c(NC(=O)c2cc(-c3cccs3)on2)c1 5.43%
O=C(Nc1cccc(Cl)c1)c1nc[nH]c1C(=O)NCCN(CCNC(=O)c1[nH]cnc1C(=O)Nc1cccc(Cl)c1)CCNC(=O)c1[nH]cnc1C(=O)Nc1cccc(Cl)c1 10.4%
O=C(c1cc(C2CC2)nn1-c1ccccc1)N1CCN(S(=O)(=O)c2ccc(F)cc2)CC1 4.93%
COc1cc2c(CCNC(C)=O)c[nH]c2cc1Cl 7.18%
COc1ccc2[nH]cc(CCNC(C)=O)c2c1 -0.52%
O=C(C1CCN(C2CCN(Cc3ccc4c(c3)CCO4)CC2)CC1)N1CCOCC1 3.51%
COc1ccc(CCNC(=O)C2CCN(S(=O)(=O)c3ccc(C)cc3)CC2)cc1OC -4.11%
COc1cccc(N(CC(=O)NC2CCCCC2)C(=O)Cn2nnc(-c3ccc(C)o3)n2)c1 -3.15%
Cc1ccsc1/C=N/NC(=O)c1cccc(S(=O)(=O)Nc2ccccc2Cl)c1 13.6%
CC(Cn1cncn1)C(=O)N1CCN(S(=O)(=O)c2ccccc2)CC1 (stereo not drawn) 5.09%
CC(=O)Nc1ccc(NC(=O)C(C)OC(=O)CCN=C2NS(=O)(=O)c3ccccc32)cc1 (stereo not drawn) 7.31%
Cc1csc(=O)n1CC(=O)OC(C)C(=O)Nc1cccc(Cl)c1 (stereo not drawn) 5.89%
CC(OC(=O)c1cccc(N2C(=O)c3ccccc3C2=O)c1)C(=O)Nc1ccc(N(C)C)cc1 (stereo not drawn) 5.16%
Cc1csc(=O)n1CC(=O)OC(C)C(=O)Nc1ccc(F)c(F)c1F (stereo not drawn) 7.87%
Cc1ccc(-n2c(Cc3cccn3C)nnc2SCC(=O)N2CCc3ccccc32)cc1 19%
CSc1ccc(CN2CCCCCC2)cc1 18.5%
CCN(Cc1ccccc1)C1CCN(Cc2ccccc2)CC1 -17.1%
COc1cc(OC)c(OC)cc1CN1CCN(Cc2cccn2C)CC1 31.5%
COc1cc(OC)c(OC)cc1CN1CCN(c2ccc(F)cc2)CC1 10.3%
CSc1ccc(/C=N/N2CCN(Cc3ccccc3Cl)CC2)cc1 0.33%
COc1cc(OC)c(OC)cc1CN1CCN(c2ccccc2OC)CC1 19.5%
CCN(Cc1ccccc1)C(=O)C1CCN(Cc2ccc(SC)cc2)CC1 23.2%
COc1ccccc1CN1CCCCCC1 24.6%
